# Results reported in PubChem BioAssay AID743315 (Broad Institute, 2014).
# Potency and affinity values are given separately. A number with no mark means an inactive call. Calls of active or inactive are those of the source.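 How the source made its calls: active means cell killing, with a fitted active concentration at or below twice the top valid dose tested; inconclusive means flat curve with moderate cell loss, or an unreliable fit; inactive means effect in the rising direction, plus the rest.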
# Assay: HEK293T cell cytotoxicity, dose response, cytotoxicity control, plate reader, dry powder, set 10 (AID 743315)
# Details: HEK293T viability, CellTiter-Glo ATP luminescence, 72 h; series mostly up to 26 µM; activity change, negative = cytotoxicity: at the top concentration
SMILES,"activity change, negative = cytotoxicity [%]",outcome
Fc1ccc2[nH]c(=S)n(CCOc3ccccc3)c2c1,10.8,
Fc1ccc2c(c1)[nH]c(=S)n2CCOc1ccccc1,,inactive
Cc1ccc2c(c1)[nH]c(=S)n2CCOc1ccccc1,,inactive
S=c1[nH]c2ccccc2n1CCOc1ccccc1Cl,12.9,
Cc1ccc(C(C)C)c(OCCn2c(=S)[nH]c3cccc(C)c32)c1,-17.8,
S=c1[nH]c2ccccc2n1CCOc1ccc(Cl)cc1,-22.7,
Cc1cccc(OCCn2c(=S)[nH]c3c(F)cccc32)c1,,inactive
Cc1cccc(OCCn2c(=S)[nH]c3cc(F)ccc32)c1,-4.17,
COc1ccccc1OCCn1c(=S)[nH]c2ccccc21,16.7,
CCOc1ccc(OCCn2c(=S)[nH]c3ccccc32)cc1,-3.01,
S=c1[nH]c2cc(Cl)ccc2n1CCOc1ccccc1,-14.4,
CC(C)c1ccccc1NCCn1c(=S)[nH]c2ccccc21,29.9,
S=c1[nH]c2ccccc2n1CCOc1ccccc1,-4.59,
Cc1ccc(OCCn2cnc3ccccc32)c(C(C)C)c1,-41.6,
Cc1ccc(C(C)C)c(OCCn2c(CO)nc3ccccc32)c1,-16.6,
COc1cccc(OCCn2c(=S)[nH]c3ccccc32)c1,6.36,
CC(C)c1ccccc1OCCn1c(=S)[nH]c2ccccc21,-19.5,
Cc1ccc(C(C)C)c(OCCn2c(=S)[nH]c3cccc(F)c32)c1,2.92,
Fc1cccc2c1[nH]c(=S)n2CCOc1ccccc1,,inactive
S=c1[nH]c2cccc(Cl)c2n1CCOc1ccccc1,,inactive
Cc1ccc(OCCn2c(=S)[nH]c3ccccc32)c(C(C)C)c1,,inactive
Cc1ccc(OCCn2c(=S)[nH]c3ccccc32)cc1,-44.4,
c1ccc(OCCn2cnc3ccccc32)cc1,79.4,
COc1ccc(OCCn2c(=S)[nH]c3ccccc32)cc1,22.4,
